Activity calls are given as the source filed them. No rule for the calls is given here.

This assay deals with Pantothenate synthetase (Mycobacterium tuberculosis (strain ATCC 25618 / H37Rv)) (UniProt P9WIL5). Nature of the assay: Coupled enzyme confirmation of inhibitors against recombinant Mtb PanC (AID 375).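 Also: 0% = full reaction with vehicle and 100% = no enzyme background.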 Particulars: coupled enzyme assay; at 10 µM, active compounds read high.
Chain of Pantothenate synthetase (Mycobacterium tuberculosis (strain ATCC 25618 / H37Rv)) (P9WIL5 whole entry, looked up): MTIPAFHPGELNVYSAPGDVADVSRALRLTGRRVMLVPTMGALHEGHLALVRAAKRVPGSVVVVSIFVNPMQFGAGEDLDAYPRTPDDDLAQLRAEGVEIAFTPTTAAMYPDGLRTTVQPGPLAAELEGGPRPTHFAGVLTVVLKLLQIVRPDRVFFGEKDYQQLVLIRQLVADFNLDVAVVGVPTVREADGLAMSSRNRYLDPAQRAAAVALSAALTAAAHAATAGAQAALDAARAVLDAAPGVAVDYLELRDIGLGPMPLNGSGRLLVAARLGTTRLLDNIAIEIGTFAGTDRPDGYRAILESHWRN
On to `CCOc1ccc2nc(NC(=O)C(NS(=O)(=O)c3cccs3)C(C)C)sc2c1` (stereo not given), for which the inhibition was 0% (inactive).

Take `O=C(C1=C(O)C(=O)N(c2ncccn2)C1c1cccc(Cl)c1)c1ccco1` (stereo not given): the inhibition is 0% (inactive).

As to `CCOC(=O)N1CCC(N2C(=O)c3ccccc3C2Nc2ccc3c(C)cc(=O)oc3c2)CC1` (stereo not given), the inhibition is 4% (inactive).

As to `Cc1cc(NC(=O)CSc2nc3ccccc3n2CC(=O)N2CCCCC2)no1`, the inhibition is 0% (inactive).

For the molecule `CN(C)c1ccc(C(=O)OCC(=O)NC2CCCCC2)cc1`, the inhibition is 0% (inactive).

Turning to `CCOc1nc(-c2ccccc2)ccc1-c1noc(-c2ccc(OC)c(OC)c2)n1`, the inhibition was 4% (inactive).

Turning to `O=C(NCc1ccccn1)c1cc(-n2cnnc2)ccc1Cl`, the inhibition is 0% (inactive).

Take `O=C1CC(c2cccc(Cl)c2)Cc2nc(N3CCN(c4ccccc4)CC3)ncc21` (stereo not given): the inhibition is 0% (inactive).

`CN(C)c1ccc(C2C3=C(CCCC3=O)OC3=C2C(=O)CCC3)cc1`: the inhibition was 0% (inactive).

With `COc1ccc(CCNS(=O)(=O)c2ccc3c(c2)CCN3C(=O)CCC(=O)O)cc1OC`, the inhibition was 0% (inactive).

For the molecule `CCc1nnc(NC(=O)OCc2ccccc2)s1`, the inhibition is 0% (inactive).

On to `O=C(Nc1cccc2ncccc12)c1ccc2c(c1)OCCO2`, for which the inhibition is 0% (inactive).

Take `O=c1cc(-c2ccc(Cl)cc2)[nH][nH]1`: the inhibition is 1% (inactive).

In the case of `Cc1nnc(SCC(=O)Nc2ccc3c4c(cccc24)CC3)n1C`, the inhibition is 0% (inactive).

Consider `CCOC(=O)c1sc2nc(NC(=O)C(C)(C)C)sc2c1C`, for which the inhibition is 8% (inactive).

Turning to `O=c1oc2ccccc2cc1NCc1ccccc1O`, the inhibition is 0% (inactive).

`Cc1cc2c(cc(C(=O)OCC(=O)NCc3cccs3)n2C(C)C)o1`: the inhibition was 0% (inactive).

With `CCCC(=O)C1=C(N(C)c2ccccc2)CC(C)(C)C(C(=O)OC)C1=O` (stereo not given), the inhibition is 1% (inactive).

As for `CCOC(=O)c1cc2sc(C)cc2n1C(C)C(=O)OCC` (stereo not given), the inhibition is 11% (inactive).

Take `Cc1sc2nc(SCC(=O)Nc3c(C)n(C)n(-c4ccccc4)c3=O)n(C)c(=O)c2c1C`: the inhibition is 0% (inactive).

For `CCOC(=O)c1ccc2[nH]c(C)c(CN3CCN(C)CC3)c(=O)c2c1`, the inhibition was 0% (inactive).

Turning to `CCOC(=O)c1c(C)oc2ccc(O)c(CN3CCCCC3)c12`, the inhibition was 12% (inactive).

For `Cc1ccc(SCCC(=O)N(C)C)cc1`, the inhibition was 0% (inactive).

Consider `CCOc1cc(NC(=O)c2ccco2)c(OCC)cc1NC(=O)COc1ccccc1C`, for which the inhibition is 0% (inactive).

With `Cc1nc(NC2=NCN(CC3CCCO3)CN2)nc2ccccc12` (stereo not given), the inhibition was 0% (inactive).

As for `COc1cc(Br)cc(/C=N/c2ncn[nH]2)c1O`, the inhibition is 5% (inactive).

Regarding `COC(=O)C1=C(C)Nc2nnnn2C1c1ccc(Cl)cc1Cl` (stereo not given), the inhibition was 0% (inactive).

In the case of `COc1ccc(OC)c(S(=O)(=O)Nc2ccc(O)c3ccccc23)c1`, the inhibition was 8% (inactive).

With `Cc1ccc(NC(=O)COS(=O)c2ccc(C)cc2)cc1` (stereo not given), the inhibition was 0% (inactive).

Turning to `COc1ccc2c(c1)cc(C(=O)O)n2C`, the inhibition is 6% (inactive).

On to `Cc1nc2ccccc2c(=O)n1NC(=O)c1ccc(F)cc1Cl`, for which the inhibition was 5% (inactive).

In the case of `CCOc1ccc(OCC)c(NC(=O)CN2CCN(C(=O)c3ccco3)CC2)c1`, the inhibition was 0% (inactive).

Consider `CCn1nc(C(=O)OCC(=O)c2cc(C)n(Cc3cccs3)c2C)c2ccccc2c1=O`, for which the inhibition was 1% (inactive).

Regarding `CCc1nnc(NC(=O)CSc2nnc3scc(-c4ccc(C)cc4)n23)s1`, the inhibition is 0% (inactive).

For the molecule `Cc1cc(N2CCN(c3ccccn3)CC2)n2nc(C)nc2n1`, the inhibition was 1% (inactive).

Take `c1cc2c(cc1Nc1nc(-c3ccc4c(c3)OCO4)cs1)OCCO2`: the inhibition is 4% (inactive).

Consider `CCCOc1ccc(C2C(C(=O)c3ccc(C)o3)=C(O)C(=O)N2Cc2cccnc2)cc1` (stereo not given), for which the inhibition is 10% (inactive).

For the molecule `CCCC(=O)Nc1cc(-c2nnc(OC)c3ccccc23)ccc1N1CCOCC1`, the inhibition was 0% (inactive).

`CCOC(=O)CNC(=O)CSc1nnnn1-c1cc(C)ccc1C`: the inhibition was 10% (inactive).

As to `O=C(NCC1COc2ccccc2O1)c1ccccc1` (stereo not given), the inhibition was 2% (inactive).

The inhibition is the percentage by which the read-out fell short of the control.
